# Test results from PubChem BioAssay AID720650 (Broad Institute, 2013).
# Calls of active or inactive are those of the source. The rule behind the calls is not given here.
# Test: C difficile toxins, biochemical counterscreen, UDPG substrate absence, confirmatory dose response (AID 720650)
# Details: series mostly up to 19.5 µM
row,SMILES,AC50
1,O=C(NCCc1cccc(Cl)c1)c1ccc(Cl)c([N+](=O)[O-])c1,inactive
2,CCOC(=O)c1ccc[n+](CC(=O)c2ccc(NC(=O)c3ccccc3)cc2)c1,inactive
3,Cc1ccc(S(=O)(=O)Oc2ccc(/C=N/NC(=O)c3nn(C)cc3[N+](=O)[O-])cc2)cc1,inactive
4,CC(C)C12NC(=O)NC(=O)N1CCS2 (configuration not stated),inactive
5,Cc1cccc(NC(=O)c2ccc(N3CCOCC3)c([N+](=O)[O-])c2)n1,inactive
6,O=C(N/N=C/c1cccc([N+](=O)[O-])c1)c1ccc(Br)cc1,inactive
7,Cc1ccn2c(Cc3ccccc3)c(-c3ccc(F)cc3)nc2c1,inactive
8,Cc1cccc2sc(NNC(=O)C3COc4ccccc4O3)nc12 (configuration not stated),0.294 µM (active)
9,C[C@@H]1CN([C@@H](C)CO)S(=O)(=O)c2ccc(-c3ccncc3)cc2O[C@@H]1CN(C)Cc1ccc(Oc2ccccc2)cc1,inactive
10,CC(C)(C)c1cc(Cl)c(O)c(NC(=S)NC(=O)c2cccnc2)c1,inactive
11,CN(c1ccccc1)S(=O)(=O)c1cccc(C(=O)NCCc2ccc(O)c(O)c2)c1,inactive
12,Cn1ncc(Br)c1C(=O)N/N=C/c1cccc(OC2CSC2)c1,inactive
13,CC(=O)Nc1ccc(NC(=O)CN2CCN(c3ccccn3)CC2)cc1,inactive
14,Nc1ccc2c(c1)Nc1ccccc1CC2,9.36 µM (active)
15,O=C(Nc1ccncc1)c1ccc(-c2ccccc2)cc1,inactive
16,O=C(Nc1ccccc1F)N(Cc1ccc(F)cc1)Cc1nc2ccccc2c(=O)[nH]1,inactive
17,CCN(C(=O)COC(=O)c1cccnc1SC)C1CCCCC1,inactive
